In PubChem BioAssay (EPA / NIEHS):
Values joined by “and” are separate entries in the source; they are usually repeats but may differ in a detail not shown here. Identical values can stand only once. Results filed as inconclusive are left out. The source holds several records for some structures; these can differ, active in one and inactive in another. Active and inactive are the calls of the source. Rule for the calls, unless noted: active = hit-call score of the fitted dose curve at least 0.9, where 1 is the maximum; inconclusive = response in the unintended direction; inactive = score below 0.9.

Legend:
[1] = read-out: UDP glucuronosyltransferase (UGT1A1), UGT1A1 (gene 54658); experiment: LTEA_HepaRG_UGT1A1: Life Technologies and Expression Analysis (LTEA) Assay for UDP glucuronosyltransferase (UGT1A1) using HepaRG (AID 2283538; active = hit-call score of the fitted dose curve at least 0.9, where 1 is the maximum; inactive = score below 0.9); details: mRNA level, 48 h; actives raise or lower the signal
In short: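 UGT1A1 transcript level, measured by qRT-PCR with three housekeeping genes for normalization, after 48 h treatment of human HepaRG cells (0.5% DMSO, duplicates, up to 100 uM, half-log steps, 8 points). Curves fit both directions against DMSO baseline.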

[2] = read-out: UDP glucuronosyltransferase (UGT1A6), UGT1A6 (gene 54578); experiment: LTEA_HepaRG_UGT1A6: Life Technologies and Expression Analysis (LTEA) Assay for UDP glucuronosyltransferase (UGT1A6) using HepaRG (AID 2283539; active = hit-call score of the fitted dose curve at least 0.9, where 1 is the maximum; inactive = score below 0.9); details: mRNA level, 48 h; actives raise or lower the signal
In short: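 Human HepaRG cells were dosed for 48 h in serum-free induction medium with 0.5% DMSO vehicle, eight-point half-log series from 100 uM, in duplicate. UGT1A6 mRNA was measured by qRT-PCR, normalized to ACTB, GAPDH, POLR2A, and fitted bidirectionally against DMSO.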

[3] = read-out: X-box binding protein 1 (XBP1), XBP1 (gene 7494); experiment: LTEA_HepaRG_XBP1: Life Technologies and Expression Analysis (LTEA) Assay for X-box binding protein 1 (XBP1) using HepaRG (AID 2283540; active = hit-call score of the fitted dose curve at least 0.9, where 1 is the maximum; inactive = score below 0.9); details: mRNA level, 48 h; actives raise or lower the signal
In short: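 Differentiated human HepaRG cells in serum-free induction medium were exposed in duplicate for 48 h to eight half-log concentrations up to 100 uM in 0.5% DMSO. XBP1 mRNA was quantified by qRT-PCR, normalised to ACTB, GAPDH and POLR2A, with bidirectional fitting against DMSO.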

[4] = ATG_XTT_Cytotoxicity: Cytotoxicity Assessment in the Attagene TRANS-FACTORIAL HepG2 Assay (AID 2283584)
In short: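 HepG2 human liver cells, transiently transfected with multiple GAL4-UAS reporter units, were dosed and read at 24 h by XTT as cell number. Loss of signal was fitted relative to DMSO negative control baseline.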

[5] = TOX21_p53_BLA_p2_viability: Viability Assessment in the Tox21 HCT-116 p53 Agonism Beta-lactamase Assay, Phase 2 (AID 2283591);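 note: compound exposure lasted 16 h at 37 °C; actives lower the ATP signal meaning cytotoxicity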
In short: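 HCT116 p53-bla cells, 4000/well, dosed after 5 h plating (217-fold dilution of DMSO stocks) and incubated 16 h at 37C. Viability taken as cellular ATP by CellTiter-Glo luminescence after 30 min RT; signal loss marks cytotoxicity.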

[6] = target: Cellular tumor antigen p53 (Homo sapiens) (UniProt P04637); experiment: TOX21_p53_BLA_p2_ratio: Tox21 HCT-116 p53 Agonism Beta-lactamase Assay, Ratio, Phase 2 (AID 2283592)
In short: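 Ratio endpoint: beta-lactamase cleavage of CCF4-AM, blue (460 nm) over green (530 nm). HCT116 reporter line; 16 h treatment, 37C; substrate 2 h RT.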

[7] = TOX21_p53_BLA_p3_viability: Viability Assessment in the Tox21 HCT-116 p53 Agonism Beta-lactamase Assay, Phase 3 (AID 2283593);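 note: cells exposed to compound for 16 h before reading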
In short: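 HCT116 cells, 4000/well, dosed 5 h after plating by pin transfer (217-fold dilution from DMSO stock) and incubated 16 h at 37C, 5% CO2. Viability read as ATP luminescence with CellTiter-Glo after 30 min at room temperature.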

[8] = target: Cellular tumor antigen p53 (Homo sapiens) (UniProt P04637); experiment: TOX21_p53_BLA_p3_ratio: Tox21 HCT-116 p53 Agonism Beta-lactamase Assay, Ratio, Phase 3 (AID 2283596)
In short: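 Cells were seeded at 4000/well, rested 5 h at 37C, then dosed with DMSO compound solutions (217-fold dilution) for 16 h. CCF4-AM substrate was loaded for 2 h at room temperature, and the 460/530 nm emission ratio was fitted for gain of signal versus DMSO.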

[9] = TOX21_p53_BLA_p5_viability: Viability Assessment in the Tox21 HCT-116 p53 Agonism Beta-lactamase Assay, Phase 5 (AID 2283600)
In short: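 Luciferase-coupled ATP quantitation of cells treated for 16 h (37C, 5% CO2) with test chemicals delivered in DMSO via a 217-fold dilution; 4000 cells/well; reagent incubated 30 min at room temperature before luminescence reading.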

[10] = target: Cellular tumor antigen p53 (Homo sapiens) (UniProt P04637); experiment: TOX21_p53_BLA_p4_ratio: Tox21 HCT-116 p53 Agonism Beta-lactamase Assay, Ratio, Phase 4 (AID 2283601)
In short: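 HCT-116 p53 beta-lactamase reporter cells (4000/well) preincubated 5 h, then compound (217-fold dilution of DMSO stock) for 16 h at 37C. CCF4-AM substrate added 2 h at room temperature; 460/530 nm emission ratio fitted upward versus DMSO.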

[11] = Tanguay_ZF_120hpf_MORT_legacy: (Legacy) Oregon State University Tanguay Lab 120 Hour Post-fertilization zebrafish Assay for Mortality (AID 2283633)
In short: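 Dechorionated Tropical 5D wild-type zebrafish embryos, one per well from 6 hpf, were statically exposed at 28C in the dark until 120 hpf (0.64% DMSO final). Mortality was scored as present/absent by brightfield microscopy, fitted positively versus DMSO.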

[12] = Tanguay_ZF_120hpf_YSE_legacy: (Legacy) Oregon State University Tanguay Lab 120 Hour Post-fertilization zebrafish Assay for Yolk Sac Edema (AID 2283634);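 for AC50: actives raise the incidence of yolk sac edema above the DMSO baseline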
In short: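 Tropical 5D wild-type embryos, dechorionated with pronase at 4 hpf, were exposed singly from 6 hpf to 120 hpf under static, sealed, dark conditions at 28C with 0.64% DMSO final. Yolk sac edema was scored present/absent by brightfield microscopy.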

[13] = Tanguay_ZF_120hpf_AXIS_legacy: (Legacy) Oregon State University Tanguay Lab 120 Hour Post-fertilization zebrafish Assay for Body Axis Malformation (AID 2283635);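 for AC50: potency for an increased fraction of larvae scored with body axis malformation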
In short: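 Tropical 5D wild-type zebrafish embryos, dechorionated with pronase at 4 hpf, were placed singly in wells at 6 hpf and exposed statically to test chemical (0.64% DMSO final) at 28C until 120 hpf, then scored by brightfield for body axis defects.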

[14] = Tanguay_ZF_120hpf_EYE_legacy: (Legacy) Oregon State University Tanguay Lab 120 Hour Post-fertilization zebrafish Assay for Eye Malformation (AID 2283636);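 note: binary presence or absence of eye malformation scored by brightfield in 120 hpf larvae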
In short: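 5D wild-type embryos, pronase-dechorionated at 4 hpf; static exposure 6–120 hpf, 28C, dark; DMSO 0.64% final; 5uM trimethyltin chloride positive control. Binary eye-defect scoring at 120 hpf; dead embryos not scored.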

[15] = Tanguay_ZF_120hpf_SNOU_legacy: (Legacy) Oregon State University Tanguay Lab 120 Hour Post-fertilization zebrafish Assay for Snout Malformation (AID 2283637)
In short: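 Binary brightfield scoring of snout malformation at 120 hpf. Dechorionated 5D wild-type embryos, one per well, static exposure from 6 hpf at 28C, sealed and dark; final DMSO 0.64% (vol/vol), DMSO as baseline; 5uM trimethyltin chloride positive control.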

[16] = Tanguay_ZF_120hpf_JAW_legacy: (Legacy) Oregon State University Tanguay Lab 120 Hour Post-fertilization zebrafish Assay for Jaw Malformation (AID 2283638);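 for AC50: active means more embryos with jaw malformation than DMSO controls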
In short: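 Tropical 5D wild-type embryos, dechorionated with pronase at 4 hpf, were placed singly per well at 6 hpf and statically exposed at 28C until 120 hpf (0.64% DMSO final). Jaw malformation scored as present/absent by brightfield microscopy at 120 hpf, analyzed relative to DMSO.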

[17] = Tanguay_ZF_120hpf_OTIC_legacy: (Legacy) Oregon State University Tanguay Lab 120 Hour Post-fertilization zebrafish Assay for Otic Vesicle Malformation (AID 2283639)
In short: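 Binary scoring of otic vesicle defects at 120 hpf in zebrafish (Tropical 5D) held under static exposure at 28C, sealed and shaded, with final DMSO 0.64%. Embryos dying by 24 or 120 hpf excluded; fitted positively against DMSO.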

[18] = LTEA_HepaRG_LDH_cytotoxicity: Cytotoxicity Assessment in the Life Technologies and Expression Analysis (LTEA) Assay (AID 2283563)
In short: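 Differentiated human HepaRG cells, plated 48 h beforehand, were switched to serum-free induction medium and exposed for 48 h to eight half-log concentrations (top 100 uM) in 0.5% DMSO. LDH was measured in spent medium; activity was fitted relative to DMSO vehicle.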

[19] = target: Cellular tumor antigen p53 (Homo sapiens) (UniProt P04637); experiment: TOX21_p53_BLA_p5_ratio: Tox21 HCT-116 p53 Agonism Beta-lactamase Assay, Ratio, Phase 5 (AID 2283599)
In short: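 HCT-116 p53-bla cells (4000/well) plated 5 h, dosed with compound (217-fold DMSO dilution) for 16 h at 37 C; CCF4-AM substrate 2 h at room temperature. Activity is the 460/530 nm emission ratio (405 nm excitation), fitted in gain-of-signal direction versus DMSO.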

[20] = TOX21_p53_BLA_p4_viability: Viability Assessment in the Tox21 HCT-116 p53 Agonism Beta-lactamase Assay, Phase 4 (AID 2283597);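 note: hits lower the luminescence signal meaning cytotoxicity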
In short: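 Cytotoxicity was inferred from loss of CellTiter-Glo luminescence. HCT116 cells had been dosed with compounds after 5 h plating, incubated 16 h at 37C and 5% CO2, and exposed to the CCF4-AM substrate for 2 h.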

Measured: AC50

Sequence of Cellular tumor antigen p53 (Homo sapiens) (P04637 whole entry, looked up): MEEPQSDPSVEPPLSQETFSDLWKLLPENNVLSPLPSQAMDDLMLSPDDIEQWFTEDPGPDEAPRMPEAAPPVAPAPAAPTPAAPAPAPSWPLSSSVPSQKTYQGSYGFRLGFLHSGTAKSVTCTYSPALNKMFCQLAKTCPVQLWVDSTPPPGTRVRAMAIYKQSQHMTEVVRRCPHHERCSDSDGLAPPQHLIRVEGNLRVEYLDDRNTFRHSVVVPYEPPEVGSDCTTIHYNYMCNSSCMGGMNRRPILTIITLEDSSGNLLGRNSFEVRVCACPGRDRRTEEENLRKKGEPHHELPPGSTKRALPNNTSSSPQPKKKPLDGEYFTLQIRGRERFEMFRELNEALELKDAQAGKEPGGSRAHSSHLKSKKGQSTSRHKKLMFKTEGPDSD

Oc1ccc2ccccc2c1N=Nc1ccccc1
active: [1] 0.811 µM | [3] 7.84 µM | [12] 43.7 µM | [13] 17.3 µM | [15] 43.8 µM | [16] 9.73 µM
not listed: [18] | [19] | [20]
inactive: all other assays above

NC(=O)Cn1c(=O)cc(CCN2CCN(c3nccc4sccc34)CC2)c2ccc(F)cc21
active: [1] 12.6 µM | [2] 34.6 µM | [3] 77 µM
not listed: [4] | [5] | [8] | [9] | [10] | [19] | [20]
inactive: all other assays above

COc1cc(/C=C/C(=O)CC(=O)/C=C/c2ccc(O)c(OC)c2)ccc1O
active: [5] 82.2 µM and 34.1 µM | [6] 2.06 µM and 36 µM and 6.79 µM | [7] 57.5 µM and 19.8 µM | [8] 13.6 µM and 35.3 µM and 6.9 µM | [9] 80.7 µM and 22.5 µM | [10] 14 µM and 36.5 µM and 7.12 µM
inactive: [4] | [5] | [7]

Cc1nc(C)nc(N2C[C@@H](C)N(c3ccnc([C@@H](C)O)n3)[C@@H](C)C2)n1
not listed: [4] | [8] | [10] | [19] | [20]
inactive: all other assays above

CCCCCCOCCO
not listed: [4] | [7] | [20]
inactive: all other assays above

COc1cc(S(=O)(=O)O)c(C)cc1N=Nc1c(O)ccc2cc(S(=O)(=O)O)ccc12
not listed: [5] | [7] | [9] | [18] | [20]
inactive: all other assays above

Cc1cc(NC(=O)C(=O)O)cc(C)c1Oc1ccc(O)c2c1CCC2
active: [12] 0.0678 µM | [13] 0.526 µM | [15] 0.0742 µM | [16] 0.0689 µM
not listed: [4] | [5] | [7] | [9] | [20]
inactive: all other assays above

CCCCc1ccc2c(n1)[C@@H](c1ccc(OC)cc1C[C@H](C)C(=O)O)[C@H](C(=O)O)[C@H]2c1ccc2c(c1)OCO2
not listed: [4] | [8] | [9] | [10] | [17]
inactive: all other assays above
